# Screening results as filed in PubChem BioAssay.
# Dicer inh = inhibitors of human Dicer processing of pre-microRNA; cat-ELCCA pre-miR-21 Dicer processing, chemiluminescence; hits give high values; Q9UPY3; 6% of 47,000 active; z-score at 25 µM; in the data active = z-score above about 3, passing the limit was not always enough;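 also: plate controls were vehicle for no effect and no enzyme for full effect; higher signal means more uncleaved substrate so more Dicer inhibition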
# Target sequence (Q9UPY3 whole entry, looked up): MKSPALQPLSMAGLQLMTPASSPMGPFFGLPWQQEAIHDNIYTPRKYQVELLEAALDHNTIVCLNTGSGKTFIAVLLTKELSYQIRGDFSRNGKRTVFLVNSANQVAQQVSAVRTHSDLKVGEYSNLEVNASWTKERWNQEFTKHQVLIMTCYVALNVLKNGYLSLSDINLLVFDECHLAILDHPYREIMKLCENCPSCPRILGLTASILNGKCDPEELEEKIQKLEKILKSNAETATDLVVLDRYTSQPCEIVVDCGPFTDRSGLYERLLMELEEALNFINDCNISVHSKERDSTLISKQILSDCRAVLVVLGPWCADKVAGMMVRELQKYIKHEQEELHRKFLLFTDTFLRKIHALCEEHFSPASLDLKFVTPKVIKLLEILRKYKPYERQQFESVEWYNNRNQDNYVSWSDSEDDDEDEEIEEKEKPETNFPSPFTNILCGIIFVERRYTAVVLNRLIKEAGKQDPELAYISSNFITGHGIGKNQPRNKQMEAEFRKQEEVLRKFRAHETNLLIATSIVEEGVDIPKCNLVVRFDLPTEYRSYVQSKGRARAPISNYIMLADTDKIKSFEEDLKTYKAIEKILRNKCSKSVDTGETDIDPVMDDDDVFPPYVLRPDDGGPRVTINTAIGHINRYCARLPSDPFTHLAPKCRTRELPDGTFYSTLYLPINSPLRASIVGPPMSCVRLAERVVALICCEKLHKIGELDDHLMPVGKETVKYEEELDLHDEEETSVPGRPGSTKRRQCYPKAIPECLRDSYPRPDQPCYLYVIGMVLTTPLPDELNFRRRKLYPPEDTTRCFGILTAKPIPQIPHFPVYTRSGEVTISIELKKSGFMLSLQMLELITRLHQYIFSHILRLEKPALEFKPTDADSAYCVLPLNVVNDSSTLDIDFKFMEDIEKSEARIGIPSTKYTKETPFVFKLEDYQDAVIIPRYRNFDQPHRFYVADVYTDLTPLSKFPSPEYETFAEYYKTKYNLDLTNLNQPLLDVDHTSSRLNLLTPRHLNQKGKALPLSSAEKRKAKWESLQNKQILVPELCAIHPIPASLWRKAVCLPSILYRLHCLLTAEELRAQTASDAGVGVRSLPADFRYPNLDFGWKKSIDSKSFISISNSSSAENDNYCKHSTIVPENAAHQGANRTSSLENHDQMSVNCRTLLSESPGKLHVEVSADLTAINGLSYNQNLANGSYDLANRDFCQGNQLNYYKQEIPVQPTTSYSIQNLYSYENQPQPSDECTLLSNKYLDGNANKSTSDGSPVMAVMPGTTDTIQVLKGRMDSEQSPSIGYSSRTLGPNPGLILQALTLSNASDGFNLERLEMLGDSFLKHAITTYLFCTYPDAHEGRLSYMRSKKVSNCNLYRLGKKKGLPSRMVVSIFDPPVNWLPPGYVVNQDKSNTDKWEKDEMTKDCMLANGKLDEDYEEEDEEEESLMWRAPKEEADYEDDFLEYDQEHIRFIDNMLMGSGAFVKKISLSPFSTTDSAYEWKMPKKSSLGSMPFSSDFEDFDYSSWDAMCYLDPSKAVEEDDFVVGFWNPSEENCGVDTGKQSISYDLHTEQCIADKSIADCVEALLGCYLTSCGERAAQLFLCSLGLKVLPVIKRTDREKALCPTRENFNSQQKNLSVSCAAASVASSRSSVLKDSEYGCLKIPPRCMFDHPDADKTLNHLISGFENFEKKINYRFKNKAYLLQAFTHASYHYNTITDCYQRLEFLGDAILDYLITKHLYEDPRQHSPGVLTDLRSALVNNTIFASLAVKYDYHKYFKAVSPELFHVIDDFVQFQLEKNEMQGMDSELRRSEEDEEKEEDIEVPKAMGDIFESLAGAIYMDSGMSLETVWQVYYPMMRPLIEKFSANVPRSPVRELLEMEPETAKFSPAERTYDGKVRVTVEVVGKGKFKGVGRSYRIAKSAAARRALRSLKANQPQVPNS
# Active calls of the source: *. Many of the other results were omitted from the sample, so hits are more common in it than they were.
SMILES,Dicer inh
CCn1c(SC)nc2c(c1=O)C1(CCCC1)Cc1ccccc1-2,0.48
O=C1CC(c2ccccc2)Cc2nc(NCc3ccco3)ncc21 (stereo unspecified),3.9*
Cc1cc(F)ccc1NC(=O)c1sc2nc(-c3ccncc3)ccc2c1N,0.59
Cc1nc(SCc2ccc(C(F)(F)F)cc2)n(C)c(=O)c1Oc1cccc(C(F)(F)F)c1,0.63
Cc1ccc(CSc2nnc(-c3cc(C)n(-c4ccc([N+](=O)[O-])cc4)n3)n2C)cc1,-1.1
O=c1sc2ccccc2c(NCCCN2CCOCC2)c1[N+](=O)[O-],-0.32
Cc1ccccc1NC(NC(=O)c1ccccc1)(C(F)(F)F)C(F)(F)F,-0.49
O=C(OCc1ccccc1)C1=NNC2C(=O)N(c3ccccc3)C(=O)C12 (stereo unspecified),-0.53
CC(C)CCOc1cccc(C2c3c(oc4ccccc4c3=O)C(=O)N2c2ccccn2)c1 (stereo unspecified),1.2
CCc1ccc2[nH]c(C)c(CN3CCCC3)c(=O)c2c1,1.1
CC(C)(C)c1ccc(S(=O)(=O)Nc2ccc(O)c(Cl)c2)cc1,2.3
CCCCN(C)c1ncnc2c1sc1nc(C)c3c(c12)CC(C)(C)OC3,-0.14
Cc1ccc2oc(C(=O)O)cc(=O)c2c1,2.5
CCc1nnc(NC(=O)COc2ccc(Br)cc2)s1,1.1
O=C(Cn1c(NCCO)nc2ccccc21)c1cccc(Br)c1,1
CCc1ccc(-c2cc(O)cc3sc(=O)oc23)cc1,1.9
O=C(O)CSCC(=O)Nc1cccnc1,5.6*
CC1(C)CC(=O)C2=C(C1)N=C1c3ccccc3C(=O)C1C2c1cccc(F)c1 (stereo unspecified),-0.56
CN=C(Nc1ccccc1OC)SC,0.67
COc1cc(/C=N/n2cnc3c(sc(=S)n3C)c2=O)ccc1O,-1.7
Cc1ccc(NS(=O)(=O)c2cc(Cl)c(Cl)cc2Cl)c(N)c1,8.3*
Oc1ccc2ccccc2c1C1Nc2cccc3cccc1c23 (stereo unspecified),-2.6
Cc1ccc(-c2nnn(CC(=O)NNC(=O)N3CCOCC3)n2)cc1,-1.1
CCn1c(CN2c3ccccc3Sc3ccccc32)n[nH]c1=S,0.6
N=C(N)SCc1cc2ccccc2o1,3.2*
SMILES,Dicer inh
CCOc1cccc(C(Nc2ccccn2)c2ccc3ccc(C)nc3c2O)c1O (stereo unspecified),0.08
CC1=C(C(=O)OCCc2ccccc2)C(c2ccc(Br)cc2)C2=C(CCCC2=O)N1 (stereo unspecified),2.2
O=C1CC(C(=O)Nc2ccc3c(c2)OCCO3)n2c(nc3ccccc32)N1 (stereo unspecified),0.18
Clc1ccccc1Cc1cn2cc(-c3ccccc3)nc2s1,4.1*
O=c1[nH]c(=O)n(C2O[C@H](CO)[C@@H](O)[C@H]2O)cc1Br (stereo partly specified),1.4
O=C(NCc1cccs1)c1cc2n(n1)C(C(F)(F)F)CC(c1ccc(Cl)cc1)N2 (stereo unspecified),0.44
CC(=N/NCCC#N)/C(=N\OC(=O)c1ccc([N+](=O)[O-])cc1)C(=O)Nc1ccccc1,-1.6
FC(F)(F)c1ccc(N2CCC(n3cccc3)CC2)nc1,-1.1
CCC(C)C(NC(=O)C(NC(=O)OCc1ccccc1)C(C)C)C(=O)O (stereo unspecified),0.42
COC(=O)C1=C(C(=O)OC)SC(=C2C(=S)C(C)(C)N(C(C)=O)c3cc(C)ccc32)S1,0.05
Oc1ccccc1Nc1nc(-c2cccnc2)nc2ccccc12,11*
CC(C)(C)NNC(=S)Nc1cccc(F)c1,-0.44
CC(C)(Oc1ccc(C(C)(C)C)cc1)C(=O)O,-1.4
CCn1c(SCC(=O)c2c[nH]c3ccccc23)nnc1-c1ccco1,3.4*
Cc1ccc2oc(=O)n(CC(=O)O)c2c1,1.3
COc1cc(C2Nc3ccccc3NC3=C2C(=O)CC(c2ccccc2)C3)cc(Br)c1O (stereo unspecified),4.9*
O=C1c2cccc3c(N4CCOCC4)ccc(c23)C(=O)N1c1ccc(Cl)cc1,0.35
COc1ccc(Cc2nc(-c3ccc(C)cc3)no2)cc1,2.6
O=S(=O)(Nc1ccc2oc(-c3ccccc3F)nc2c1)c1ccccc1,-0.51
COc1ccc(Br)cc1C1Nc2c(C)cccc2-c2cc(C)nn21 (stereo unspecified),2.9
c1ccc2c(c1)CC1OC(CC3=N[C@H]4c5ccccc5C[C@H]4O3)=NC21 (stereo partly specified),-0.5
CCSc1nnc(NC(=O)c2cccc(C(=O)OC)n2)s1,1.3
COc1ccc(Nc2cc(-c3ccccc3)nc3ncnn23)c(OC)c1,3.7*
CCOC(=O)c1cc(=O)c2c(O)cccc2o1,-0.64
CC(=O)Nc1ccc(C)c(N=Cc2ccc(Cl)c(Cl)c2)c1,-2.1
SMILES,Dicer inh
CCOC(=O)c1c(CN2CCOCC2)oc2ccc(OC)cc12,3.5*
COc1ccc(-c2n[nH]c(C)c2-c2ccc(F)cc2)c(O)c1,1.6
Cc1ccc(C)n1-c1sc2c(c1C(=O)NNC(=O)C(C)(C)C)CCCC2,-0.68
COc1ccc(NC(=O)Nc2nnc(COc3ccccc3F)s2)cc1,3.5*
O=C(Nc1ccc2oc(-c3cccc(Cl)c3)nc2c1)c1ccc([N+](=O)[O-])o1,7
O=C1NC(Cc2ccccc2)C(=O)N1c1ccccc1 (stereo unspecified),-0.22
O=C(NCc1cccnc1)c1ccccc1C(=O)Nc1sc2ccccc2c1Cl,0.31
O=C(Nc1ccc(Cl)cc1Cl)N1CCCCC1,0.26
CS(=O)(=N/C=C(\C#N)C(=O)c1ccc(Cl)cc1)c1ccc(C(F)(F)F)cn1 (stereo unspecified),0.87
O=C(Nc1cccc(Cl)c1)N1CCc2ccccc2C1,6*
C=CCN(CC=C)CC(O)Cn1cnc2c1c(=O)n(C)c(=O)n2C (stereo unspecified),1.2
COc1cccc2c1OC(C(C)C)N1N=C(c3cc(Cl)ccc3O)CC21 (stereo unspecified),1.1
Fc1ccccc1CN1CCN(C2CCCC2)CC1,5.3*
COc1cc2c(cc1OC)/C(=C/c1ccc(C(F)(F)F)cc1)C(=O)N2,-0.13
CCOC(=O)CSc1nc2nc(C)c([N+](=O)[O-])c(=O)n2[nH]1,-0.08
O=C(C1=C(O)C(=O)N(CCN2CCOCC2)C1c1ccncc1)c1cccs1 (stereo unspecified),-2.3
CC(=O)c1c(O)c2ccccc2n(C)c1=O,-0.09
NC(N)=N/N=C/c1ccc(Cl)c(Cl)c1,0.83
CCc1ccc(C2CC(=O)NC(SCC(=O)OCc3ccccc3)=C2C#N)cc1 (stereo unspecified),-1
O=C(/C=C/Sc1c(Cl)cccc1Cl)c1ccc(Br)cc1,-0.12
O=C(Nc1ccc(OC(=O)N2CCOCC2)cc1)N1CCOCC1,-0.43
CC(C(c1cccs1)c1c(N)n(C)c(=O)n(C)c1=O)[N+](=O)[O-] (stereo unspecified),-2.4
C=CCn1c(=O)c(C(=O)Nc2cccc(O)c2)c(O)c2ccccc21,11*
N#Cc1c(-c2cccnc2)c2c([nH]c1=O)-c1ccccc1SC2,0.62
